Source: PubChem BioAssay (NCATS)
Where “and” joins values, the source holds several entries; their conditions need not be identical. Equal entries are not always repeated. Inconclusive results are not listed. A structure can be active in one record and inactive in another. Calls of active or inactive are those of the source. Unless noted, the call rests on the fitted dose curve; in most records, active means well fitted curve in the direction sought with a large enough effect; inconclusive means small, poorly fitted or top-dose-only effect, or another doubt; inactive means no such curve, though single readings can be large; an effect the other way counts as inactive or inconclusive.

Assays:
[1] = Cell Viability - HepG2 (AID 433; calls by dose curve;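 further: potency means the concentration at half of the fitted maximal effect; cells exposed to compound for 40 hours; potency for ATP loss meaning cytotoxicity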); conditions: qHTS
In short: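 In this qHTS format, a 40 h, 37 °C compound incubation of HepG2 cells in complete medium precedes a 20 min CellTiter-Glo step at room temperature. Tamoxifen and doxorubicin serve as positive controls; Hill-equation fits yield AC50.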

[2] = Cellular Toxicity (caspase-3) SK-N-SH (AID 661);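 further: cells exposed to compound for 16 hours; 0% = DMSO basal and 100% = 10 µM staurosporine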
In short: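 Cells were seeded and incubated 5 hr at 37 °C, dosed with compound over a concentration range for 16 hr, then given Caspase-Glo 3/7 reagent for 1 hr at room temperature before luminescence reading.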

[3] = Cellular Toxicity (caspase-3) H-4-II-E (AID 663); conditions: H-4-II-E rat hepatoma, scaled: DMSO 0%, 100 µM tamoxifen 100%; at 92.2 µM (top of the series);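 further: cells exposed to compound for 16 hr before readout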
In short: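 Caspase 3/7 activation measured in H-4-II-E cells in complete culture medium after 16 hr treatment at 37 °C, using luciferase-coupled substrate readout; AC50 values come from Hill-equation fits of normalized concentration-response data.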

[4] = biological target: Cytochrome P450 3A4 (Homo sapiens) (UniProt P08684); assay: qHTS Assay for Inhibitors and Substrates of Cytochrome P450 3A4 (AID 884); further: nearly all actives have a fitted effect of over 50% in size; further: potency means the concentration at half of the fitted maximal effect
Sequence of Cytochrome P450 3A4 (Homo sapiens) (P08684 whole entry, looked up): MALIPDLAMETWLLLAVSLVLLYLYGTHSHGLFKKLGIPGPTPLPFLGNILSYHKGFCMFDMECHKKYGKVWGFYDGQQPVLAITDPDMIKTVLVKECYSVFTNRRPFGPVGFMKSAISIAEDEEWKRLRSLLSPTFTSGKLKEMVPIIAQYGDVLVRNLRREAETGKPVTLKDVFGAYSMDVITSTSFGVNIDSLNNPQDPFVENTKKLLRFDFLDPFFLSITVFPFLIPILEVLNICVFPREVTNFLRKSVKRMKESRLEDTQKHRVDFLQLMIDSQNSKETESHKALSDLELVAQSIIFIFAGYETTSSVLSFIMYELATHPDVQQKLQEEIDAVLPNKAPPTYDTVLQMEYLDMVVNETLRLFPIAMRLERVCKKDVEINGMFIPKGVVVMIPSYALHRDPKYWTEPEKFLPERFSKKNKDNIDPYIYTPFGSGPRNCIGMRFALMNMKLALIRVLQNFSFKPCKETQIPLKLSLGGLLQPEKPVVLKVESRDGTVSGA
In short: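 Luminescent readout of luciferin produced by CYP3A4 (20 nM) dealkylation of Luciferin-PPXE, 25 uM (its KM). NADPH-driven reaction ran 60 min at RT after 10 min compound preincubation; data scaled to 57 uM ketoconazole as 100% inhibition.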

[5] = qHTS assay for small molecule activators of the p53 signaling pathway (AID 651743; active means well fitted activation curve with a large enough effect in the signal ratio, not every such curve was filed as active; the % refers to the signal ratio; further: potency means the concentration at half of the fitted maximal effect; on activation: % of control where 0% means no effect); conditions: HCT-116 p53RE-bla, beta-lactamase FRET ratio, 16 h; activation: stronger effect = higher value
In short: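 Agonist-mode quantitative HTS in HCT-116 cells carrying a p53-response-element beta-lactamase reporter; 16 h compound treatment at 37 C, then FRET substrate loading for 2 h at room temperature and fluorescence read.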

[6] = biological target: Nuclear receptor ROR-gamma (Homo sapiens) (UniProt P51449); assay: qHTS assay for small molecule antagonists of the retinoid-related orphan receptor gamma (ROR-gamma) signaling pathway (AID 651802); further: nearly all actives have a fitted effect of over 60% in size; further: potency means the concentration at half of the fitted maximal effect
Sequence of Nuclear receptor ROR-gamma (Homo sapiens) (P51449 whole entry, looked up): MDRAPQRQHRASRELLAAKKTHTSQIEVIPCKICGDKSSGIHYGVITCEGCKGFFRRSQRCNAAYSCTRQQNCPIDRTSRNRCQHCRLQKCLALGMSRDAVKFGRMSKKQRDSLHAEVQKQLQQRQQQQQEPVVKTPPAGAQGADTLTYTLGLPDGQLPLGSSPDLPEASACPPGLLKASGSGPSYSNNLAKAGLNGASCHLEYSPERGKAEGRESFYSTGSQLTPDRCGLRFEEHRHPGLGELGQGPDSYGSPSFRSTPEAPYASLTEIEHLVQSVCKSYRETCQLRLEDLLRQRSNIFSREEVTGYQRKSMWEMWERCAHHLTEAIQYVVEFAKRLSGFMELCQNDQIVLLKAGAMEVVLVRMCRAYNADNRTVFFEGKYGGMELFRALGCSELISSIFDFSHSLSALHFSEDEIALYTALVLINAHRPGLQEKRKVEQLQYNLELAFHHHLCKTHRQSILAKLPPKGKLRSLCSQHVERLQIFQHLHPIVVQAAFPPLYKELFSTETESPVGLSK
In short: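 Steps: cells dispensed; compound or DMSO transferred by pin tool; doxycycline added to induce the ROR response element-driven luciferase; plates held 16hr at 37C; ONE-Glo added and luminescence measured.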

[7] = qHTS assay for small molecule agonists of the antioxidant response element (ARE) signaling pathway measured by Nrf2-dependant transcriptional activity (AID 720636; active means well fitted curve in the direction sought with a large enough effect in the repeat runs; an effect the other way counts as inactive or inconclusive; further: potency means the concentration at half of the fitted maximal effect;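 on activation: HepG2 cells with an ARE-driven luciferase reporter; % of control where 0% means no effect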)
In short: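 Attachment 6 hr at 37 C, then compound versus DMSO vehicle for 16 hr in ARE-luc HepG2 cells (1% dialyzed FBS); luminescence recorded 30 min after ONE-Glo addition at room temperature.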

[8] = MultiTox-Fluor Cytotoxicity Assay - LYMP1-002 - Dead Cells (AID 960); further: nearly all actives have a fitted effect of over 60% in size; further: potency means the concentration at half of the fitted maximal effect
In short: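 Cells were plated, rested 5 hr, then treated with compound dilution series for 16 hr at 37 C. After adding substrate reagent and 60 min at room temperature, dead-cell protease fluorescence gave concentration-response curves fitted by the Hill equation.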

[9] = Cell Viability - LYMP2-004 (AID 966);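 further: cells exposed to compound for 24 h; nearly all actives have a fitted effect of over 65% in size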; further: potency means the concentration at half of the fitted maximal effect
In short: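 qHTS cytotoxicity: human lymphoblastoid line, 24 hr compound treatment, 37 C, complete medium. Viability read as cellular ATP via luciferase luminescence; tetraoctylammonium bromide served as positive control.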

[10] = Cell Viability - LYMP2-006 (AID 978);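 further: cells exposed to compound for 24 hours; nearly all actives have a fitted effect of over 60% in size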; further: potency means the concentration at half of the fitted maximal effect
In short: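 In this cytotoxicity screen, the human lymphoblastoid line grew in complete medium with test compounds for 24 hr at 37 C. Cellular ATP served as the viability signal.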

[11] = Cell Viability - LYMP2-024 (AID 988); further: nearly all actives have a fitted effect of over 60% in size; further: potency means the concentration at half of the fitted maximal effect
In short: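 qHTS cytotoxicity, human lymphoblastoid line, complete medium; 24 h cpd treatment, 37 C; CellTiter-Glo ATP luminescence readout; tetraoctylammonium bromide positive control; AC50 via Hill fit.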

[12] = qHTS assay for cell viability of HEK293 cells (AID 743288); conditions: ATP luminescence (CellTiter-Glo), 18 h; max response: stronger effect = lower value; further: nearly all actives have a fitted effect of over 50% in size; further: potency means the concentration at half of the fitted maximal effect; on max response: on the % scale 0 is the no-effect control and ±100 the full control effect
In short: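 HEK293, 18 h, 37 C, ATP luminescence. Cells at 2,000/well were allowed at least 5 h to settle before dosing; CellTiter-Glo developed 30 min at RT.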

[13] = Cell Viability - LYMP2-013 (AID 970);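 further: cells exposed to compound for 24 h at 37 °C; nearly all actives have a fitted effect of over 55% in size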; further: potency means the concentration at half of the fitted maximal effect
In short: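 Cytotoxicity is scored as a concentration-dependent drop in intracellular ATP in human lymphoblastoid cells after 24 hr compound exposure at 37 C. ATP is quantified by luciferase luminescence, and AC50 values come from Hill-equation modeling.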

[14] = Cell Viability - LYMP2-010 (AID 981);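 further: cells exposed to compound for 24 hours at 37 °C; nearly all actives have a fitted effect of over 55% in size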; further: potency means the concentration at half of the fitted maximal effect
In short: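 Steps: seed 2500 LYMP2-010 cells per well; incubate 5 hr at 37 C; add compound; incubate 24 hr at 37 C; add CellTiter-Glo, wait 30 min at room temperature; read luminescence. Concentration-response fitted to Hill equation for AC50.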

[15] = Cell Viability - LYMP2-014 (AID 983);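 further: cells exposed to compound for 24 h at 37 °C; nearly all actives have a fitted effect of over 50% in size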; further: potency means the concentration at half of the fitted maximal effect
In short: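 Cells are plated at 2500/well and left 5 hr at 37 C. Compounds are added across a concentration range and incubated 24 hr at 37 C in complete medium. CellTiter-Glo is added, and luminescence is read after 30 min at room temperature.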

[16] = Cell Viability - LYMP2-022 (AID 987); further: nearly all actives have a fitted effect of over 55% in size; further: potency means the concentration at half of the fitted maximal effect
In short: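 Cells were seeded at 2500 per well, rested 5 hr at 37 C, and treated with titrated compounds for 24 hr at 37 C. Cellular ATP was then quantified by luciferase luminescence, and AC50 values were derived from Hill-modelled concentration-response curves.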

[17] = biological target: Guanine nucleotide-binding protein G(i) subunit alpha-1 (Homo sapiens) (UniProt P63096); assay: qHTS Assay for Inhibitors of RGS12 GoLoco Motif Activity (Green Fluorophore) (AID 879); further: potency means the concentration at half of the fitted maximal effect
Sequence of Guanine nucleotide-binding protein G(i) subunit alpha-1 (Homo sapiens) (P63096 whole entry, looked up): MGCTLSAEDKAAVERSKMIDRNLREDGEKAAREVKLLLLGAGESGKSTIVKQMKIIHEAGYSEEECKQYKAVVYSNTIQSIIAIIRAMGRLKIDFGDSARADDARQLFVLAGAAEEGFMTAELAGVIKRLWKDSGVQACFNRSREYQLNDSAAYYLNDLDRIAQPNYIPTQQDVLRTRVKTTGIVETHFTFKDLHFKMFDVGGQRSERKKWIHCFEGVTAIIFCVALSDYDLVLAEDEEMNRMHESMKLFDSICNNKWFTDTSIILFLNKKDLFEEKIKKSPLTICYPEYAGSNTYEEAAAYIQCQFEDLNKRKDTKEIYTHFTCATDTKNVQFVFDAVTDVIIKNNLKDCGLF
In short: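 A drop in FITC polarization marked displacement of the FITC-tagged RGS12 GoLoco peptide (10 nM) from Gαi1 (50 nM). Compounds were incubated 10 min at room temperature in Tris pH 7.5 buffer containing 150 mM NaCl, 0.1 mM GDP and 0.05% NP40; unlabeled peptide titration served as control.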

[18] = biological target: Alpha-galactosidase A (Homo sapiens) (UniProt P06280); assay: Counterscreen for Glucocerebrosidase Inhibitors: qHTS Assay for Human alpha-Galactosidase at pH 4.5 (AID 992); further: 0% is about no effect
Sequence of Alpha-galactosidase A (Homo sapiens) (P06280 whole entry, looked up): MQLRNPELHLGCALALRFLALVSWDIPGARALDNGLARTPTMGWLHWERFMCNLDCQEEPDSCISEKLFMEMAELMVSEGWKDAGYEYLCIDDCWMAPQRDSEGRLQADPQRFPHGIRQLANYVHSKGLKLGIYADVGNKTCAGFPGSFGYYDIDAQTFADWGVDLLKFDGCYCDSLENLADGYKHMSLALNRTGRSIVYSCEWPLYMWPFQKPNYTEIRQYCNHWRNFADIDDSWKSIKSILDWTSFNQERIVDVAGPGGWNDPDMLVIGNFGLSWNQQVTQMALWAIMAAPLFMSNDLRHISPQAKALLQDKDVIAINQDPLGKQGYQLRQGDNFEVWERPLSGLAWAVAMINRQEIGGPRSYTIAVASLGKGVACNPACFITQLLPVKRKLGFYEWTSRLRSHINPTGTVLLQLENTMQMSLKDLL
In short: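 Each compound is preincubated briefly with 2 nM enzyme before substrate addition (80 uM); plates then sit 20 min at ambient temperature, are quenched with 1M NaOH/1M glycine, and read fluorometrically.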

[19] = biological target: alpha-glucosidase (Oryza sativa, rice) (UniProt Q653V4); assay: Counterscreen for Glucocerebrosidase Inhibitors: qHTS Assay for Rice alpha-Glucosidase at pH 5.0 (AID 997);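 further: 0% = full activity with enzyme and -100% = basal without enzyme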
In short: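 Endpoint fluorogenic assay at pH 5.0: compounds (0.7 nM to 77 uM) titrated against 4 nM rice enzyme and 400 uM 4-MU-alpha-glucoside for 20 min at room temperature; NaOH/glycine stop, read ex 365/em 440 nm, Hill-fitted AC50.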

C(=NC1CCCCC1)=NC1CCCCC1
active: Potency [1] 3.31 µM | caspase-3 activation [3] 91.9% | Potency [6] 18.8 µM
inactive: outcome [2] | Potency [4] | activation [5] 5% | Potency [7]

O=C1C2(Cl)C3(Cl)C4(Cl)C(Cl)(Cl)C5(Cl)C3(Cl)C1(Cl)C5(Cl)C24Cl (stereo unspecified)
inactive: outcome [2] | Potency [11] | Potency [7] | max response [12] -22.6% and -16.2%
39.8 µM (active) and inactive: Potency [10]
active: Potency [1] 31.3 µM and 59.3 µM | Potency [4] 10 µM and 15.8 µM | Potency [8] 20 µM and 15.8 µM | Potency [9] 39.8 µM | Potency [6] 9.44 µM and 10.6 µM

FC(F)(F)c1ccc(Cl)cc1
inactive: Potency [1] > 92 µM | outcome [2] | caspase-3 activation [3] 1.12% | Potency [4] | Potency [8] | Potency [9] | Potency [13] | Potency [10] | Potency [14] | Potency [15] | Potency [16] | Potency [11] | activation [5] -2.63% and 1.33% | Potency [6] | Potency [7] | max response [12] -1.88% and 4.63%

Oc1c(Br)c(Br)c(Br)c(Br)c1Br
inactive: Potency [1] > 92 µM | outcome [2] | caspase-3 activation [3] 10.1% | Potency [8] | Potency [9] | Potency [13] | Potency [10] | Potency [15] | Potency [16] | Potency [11] | Potency [7] | max response [12] -15.8%

O=[N+]([O-])C(Br)Br
active: Potency [9] 25.1 µM | Potency [13] 12.6 µM | Potency [10] 20 µM | Potency [14] 7.94 µM | Potency [15] 15.8 µM | Potency [16] 12.6 µM | Potency [11] 7.94 µM | Potency [6] 18.8 µM
inactive: outcome [2] | Potency [4] | Potency [8] | activation [5] 12.3% | max response [12] -25.4%

CN[C@@H](C)[C@@H](O)c1ccccc1
inactive: outcome [18] | outcome [19]
active: Potency [17] 7.94 µM

CCC/C=C(\CCC)C(NP(=O)(c1ccccc1)c1ccccc1)c1ccccc1 (stereo unspecified)
active: Potency [4] 6.31 µM

Cc1ccc(O)cc1C
inactive: Potency [1] > 92 µM | activation [5] -0.374% | Potency [7] | max response [12] 6.02%

[Cd+2].[Cl-].[Cl-]
inactive: outcome [2] | caspase-3 activation [3] -2.46% | Potency [8] | activation [5] -8.9%
active: Potency [14] 50.1 µM | Potency [16] 39.8 µM | Potency [6] 3.35 µM | Potency [7] 841 nM

O=[N+]([O-])c1ccccc1Cl
inactive: Potency [1] > 92 µM | Potency [7] | max response [12] -0.622% and -10.4%

ClC1=C(Cl)C2(Cl)C3C(Cl)C(Cl)CC3C1(Cl)C2(Cl)Cl (stereo unspecified)
inactive: Potency [1] > 92 µM | Potency [13] | Potency [15] | activation [5] 0.792% | Potency [7]
active: Potency [4] 15.8 µM | Potency [6] 37.6 µM

CC(=O)[O-].CC(=O)[O-].O.O.[Cd+2]
active: Potency [14] 39.8 µM | Potency [7] 841 nM
inactive: outcome [2] | caspase-3 activation [3] 0.407% | Potency [8]

c1ccc2cc3c(cc2c1)-c1cccc2cccc-3c12
inactive: Potency [1] > 92 µM | outcome [2] | caspase-3 activation [3] 0.959% | Potency [4] | Potency [8] | Potency [9] | Potency [13] | Potency [10] | Potency [14] | Potency [15] | Potency [16] | Potency [11] | Potency [6]
active: Potency [5] 6.31 µM and 8.91 µM | Potency [7] 9.44 µM and 8.63 µM

N#CSCSC#N
inactive: caspase-3 activation [3] -3.87% | Potency [4] | Potency [7]
active: Potency [1] 50.3 µM | Potency [8] 10 µM | Potency [9] 6.31 µM | Potency [13] 6.31 µM | Potency [10] 12.6 µM | Potency [14] 3.98 µM | Potency [15] 7.94 µM | Potency [16] 5.01 µM | Potency [11] 3.98 µM | Potency [5] 25.1 µM | Potency [12] 28.2 µM

Clc1ccc(C(c2ccc(Cl)cc2)C(Cl)Cl)cc1
inactive: outcome [2] | Potency [4] | Potency [9] | Potency [13] | Potency [10] | Potency [14] | Potency [15] | Potency [16] | Potency [11] | activation [5] 6.6% | Potency [7]
active: caspase-3 activation [3] 87.3% | Potency [8] 15.8 µM | Potency [6] 37.6 µM

O=[N+]([O-])c1cc(C(F)(F)F)cc([N+](=O)[O-])c1Cl
active: Potency [13] 39.8 µM | Potency [14] 31.6 µM | Potency [15] 50.1 µM | Potency [16] 31.6 µM | Potency [11] 31.6 µM
inactive: Potency [1] > 92 µM | caspase-3 activation [3] 24.4% | Potency [8] | Potency [6] | Potency [7]

C#CCO
inactive: Potency [1] > 92 µM | outcome [2] | caspase-3 activation [3] 0.354% | Potency [8] | Potency [9] | Potency [13] | Potency [10] | Potency [14] | Potency [15] | Potency [16] | Potency [11] | activation [5] 0.794% | Potency [6] | max response [12] -6.13%

C[C@@H]1CC[C@@]2(OC1)O[C@H]1[C@@H](O)[C@H]3[C@@H]4CC[C@H]5C[C@@H](O[C@@H]6O[C@H](CO)[C@H](O[C@@H]7O[C@H](CO)[C@@H](O)[C@H](O[C@@H]8OC[C@@H](O)[C@H](O)[C@H]8O)[C@H]7O[C@@H]7O[C@H](CO)[C@@H](O)[C@H](O[C@@H]8O[C@H](CO)[C@@H](O)[C@H](O)[C@H]8O)[C@H]7O)[C@H](O)[C@H]6O)[C@H](O)C[C@]5(C)[C@H]4CC[C@]3(C)[C@H]1[C@@H]2C
inactive: outcome [2] | caspase-3 activation [3] -3.54% | Potency [7]
active: Potency [1] 11.9 µM | Potency [9] 12.6 µM | Potency [13] 20 µM | Potency [10] 20 µM | Potency [14] 20 µM | Potency [15] 25.1 µM | Potency [16] 15.8 µM | Potency [11] 12.6 µM | Potency [12] 25.1 µM

COc1ccc2c(c1O)-c1c(OC)c(OC)cc3c1[C@@H](C2)N(C)CC3
inactive: Potency [4]

CCCCCCCCCCCCCC(=O)O[C@H]1[C@@H](C)[C@@]2(O)[C@@H](C=C(CO)C[C@]3(O)C(=O)C(C)=C[C@@H]23)C2C(C)(C)[C@]21OC(C)=O (stereo partly specified)
inactive: Potency [17] | outcome [18] | outcome [19]

COC[C@H]1OC(=O)c2coc3c2[C@@]1(C)C1=C(C3=O)[C@H]2CCC(=O)[C@@]2(C)C[C@H]1OC(C)=O
inactive: outcome [18] | outcome [19]
active: Potency [17] 25.1 µM

C[C@@H]1O[C@@H](O[C@H]2C[C@@H](O)[C@]3(CO)[C@@H]4[C@@H](O)C[C@]5(C)[C@H]([C@@H]6COC(=O)C6)CC[C@@]5(O)[C@H]4CC[C@@]3(O)C2)[C@H](O)[C@H](O)[C@@H]1O
inactive: Potency [17] | outcome [18] | outcome [19]

Oc1cc2c(cc1O)[C@H]1c3ccccc3CN[C@@H]1CC2
inactive: Potency [17] | outcome [18] | outcome [19]
